What all share (experiment): yeast three-hybrid, YBZ-1, SC-Leu-His + 0.5 mM 3-AT, 4 days
Conditions in all cases: tags: N-Gal4 AD-HA kept; label: inside an RPR1-promoter hybrid RNA with tandem MS2 sites; ssRNA

Test [1] addresses PUM1 PUF domain R5-KST (Homo sapiens, UniProt Q14671 828-1176, C1007K;R1008S;Q1011T). An outline of the steps: (§1)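 The interaction score is the logarithmic change in variant frequency from input to selection. It uses log2, with a pseudocount of 1 for absent variants, and frequencies came from PCR-amplified, Illumina-sequenced repeat regions. The libraries were Pumilio-1 PUF domains randomized at the three base-contacting residues per repeat, co-expressed with matching RNA elements in strain YBZ-1 (LexA–MS2 coat fusion, HIS3 reporter). Plating lasted four days on SC-Leu (input) or SC-Leu-His + 0.5 mM 3-AT (selection).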

In test [2] the target is PUM1 PUF domain R5-RPD (Homo sapiens, UniProt Q14671 828-1176, C1007R;R1008P;Q1011D). Summed up: as §1
Test [3] addresses PUM1 PUF domain R5-RNW (Homo sapiens, UniProt Q14671 828-1176, C1007R;R1008N;Q1011W). Summed up: as §1
Test [4] concerns the target PUM1 PUF domain R8-RHG (Homo sapiens, UniProt Q14671 828-1176, N1122R;Y1123H;Q1126G). Summed up: as §1
For test [5], the target named is PUM1 PUF domain R5-RHQ (Homo sapiens, UniProt Q14671 828-1176, C1007R;R1008H). Summed up:
as §1

In test [6] the target is T1, PUM1 PUF domain R6-RFC (Homo sapiens, UniProt Q14671 828-1176, N1043R;Y1044F;Q1047C).
T1 sequence: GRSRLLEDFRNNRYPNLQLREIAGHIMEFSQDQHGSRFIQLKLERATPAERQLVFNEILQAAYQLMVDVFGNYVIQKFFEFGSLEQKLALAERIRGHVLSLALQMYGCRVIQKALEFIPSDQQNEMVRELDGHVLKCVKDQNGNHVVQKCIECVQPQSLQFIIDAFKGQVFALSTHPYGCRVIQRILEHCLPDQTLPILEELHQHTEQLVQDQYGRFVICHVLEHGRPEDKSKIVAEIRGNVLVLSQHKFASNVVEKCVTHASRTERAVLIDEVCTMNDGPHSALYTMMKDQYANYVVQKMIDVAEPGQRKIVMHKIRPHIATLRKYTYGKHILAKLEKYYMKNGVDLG
Summed up:
as §1

Test [7] has as its target PUM1 PUF domain R3-APL (Homo sapiens, UniProt Q14671 828-1176, C935A;R936P;Q939L). Summed up: as §1
Test [8] concerns the target PUM1 PUF domain R4-SRL (Homo sapiens, UniProt Q14671 828-1176, N971S;H972R;Q975L). An outline of the steps:
as §1

Test [9] deals with PUM1 PUF domain R4-YRL (Homo sapiens, UniProt Q14671 828-1176, N971Y;H972R;Q975L). Summed up:
as §1

Test [10] deals with PUM1 PUF domain R5-QRK (Homo sapiens, UniProt Q14671 828-1176, C1007Q;Q1011K). Summed up: as §1

As to “GGCUAGAACUAGUGGAUCCCCCGGCGCCCGGCGGCUCGAGCCCGGGUAAGUGUUAAUAGUCUGCAUGCCGCCGGGCGCCAUGCCUGCAGGUCGACUCUAGAAAACAUG”, the results for the binding signal in [1], in test [2] and in [3] were 2.74 log2 enrichment (interaction score), 2.4 log2 enrichment (interaction score) and 2.82 log2 enrichment (interaction score), respectively.
Taken in the same sequence, the figures for “GGCUAGAACUAGUGGAUCCCCCGGCGCCCGGCGGCUCGAGCCCGGGUAAGUGUCAAUAGUCUGCAUGCCGCCGGGCGCCAUGCCUGCAGGUCGACUCUAGAAAACAUG” were 4.03 log2 enrichment (interaction score), 3.41 log2 enrichment (interaction score) and 0.29 log2 enrichment (interaction score).
As for “GGCUAGAACUAGUGGAUCCCCCGGCGCCCGGCGGCUCGAGCCCGGGUAAGCGUAAAUAGUCUGCAUGCCGCCGGGCGCCAUGCCUGCAGGUCGACUCUAGAAAACAUG”, the binding signal in test [4] was 4.32 log2 enrichment (interaction score).
As to “GGCUAGAACUAGUGGAUCCCCCGGCGCCCGGCGGCUCGAGCCCGGGUAAGUGUGAAUAGUCUGCAUGCCGCCGGGCGCCAUGCCUGCAGGUCGACUCUAGAAAACAUG”, in test [5], the binding signal was 4.24 log2 enrichment (interaction score).
In the case of “GGCUAGAACUAGUGGAUCCCCCGGCGCCCGGCGGCUCGAGCCCGGGUAAGUGAAAAUAGUCUGCAUGCCGCCGGGCGCCAUGCCUGCAGGUCGACUCUAGAAAACAUG”, the binding signal in [6] was 1.2 log2 enrichment (interaction score).
For the sequence “GGCUAGAACUAGUGGAUCCCCCGGCGCCCGGCGGCUCGAGCCCGGGUAAGUGUAAAUAGUCUGCAUGCCGCCGGGCGCCAUGCCUGCAGGUCGACUCUAGAAAACAUG”, the binding signal in test [7] was 3.04 log2 enrichment (interaction score); in test [8], 3.87 log2 enrichment (interaction score); in test [9], 3.01 log2 enrichment (interaction score); in [10], 2.97 log2 enrichment (interaction score); in [4], 4.31 log2 enrichment (interaction score); in [6], 4.13 log2 enrichment (interaction score).

Source of the values: article PMC8384837, “Expanding the binding specificity for RNA recognition by a PUF domain”.
